Assay outcomes from PubChem BioAssay.
nsP2pro primary – CHIKV nsP2 protease inhibition, primary qHTS; hit rate 1.1% among 31,000; FRET peptide cleavage, nsP2pro, fluorescence 1 h; Potency, µM (series often up to 24.9 µM), for the others: at the top dose activity change, negative = inhibition, usual class: inhibitors; Q8JUX6; note: nearly all actives have a fitted effect of over 60% in size
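Enzyme 150 nM, substrate 2.5 uM (both final); Tris-HCl 10 mM pH 8.0 + 0.01% Tween 20; cpd up to 25 uM, 7 pts; 15 min preinc., 1 h RT; fluorescence ex 525/em 598.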
nsP2 cell sec – inhibits CHIKV nsP2 protease in cells; shares compounds with nsP2pro primary; cell-based CHIKV nsP2 protease reporter assay; Potency, µM (series often up to 51.1 µM), for inactives: top-dose activity change, negative = inhibition, usual class: inhibitors; hit rate 10% among 450; note: nearly all actives have a fitted effect of over 70% in size
NSP2 full ctr – inhibits full-length CHIKV NSP2 enzyme. shares compounds with nsP2pro primary. Potency, µM (series often up to 50.7 µM), without a hit: at the highest dose activity change, negative = inhibition, hits mostly inhibitors. hit rate 39% among 410. Full-length CHIKV NSP2 protease enzymatic counterscreen; note: nearly all actives have a fitted effect of over 65% in size
Furin counterscr – selectivity counter-screen for CHIKV nsP2 protease inhibitors: human furin. Potency, µM (titrated, usually from 50.6 µM), inactives show at the top dose activity change, negative = inhibition, most hits filed as inhibitors. AID 1964102. Recombinant human furin enzymatic counterscreen, fluorogenic substrate. shares compounds with nsP2pro primary. hit rate 6% among 410
nsP2 NS23 pep – blocks CHIKV nsP2 protease cleavage of endogenous NS2/3 peptide; shares compounds with nsP2pro primary; Purified CHIKV nsP2 protease, endogenous NS2/3 peptide cleavage; Potency, µM (highest dose often 51 µM), inactives show at the highest dose activity change, negative = inhibition, actives largely listed as inhibitors; hit rate 34% among 410; AID 1964103; note: nearly all actives have a fitted effect of over 55% in size
Papain cs – papain protease inhibition, counterscreen for nsP2pro inhibitors; Potency, µM (doses to about 51 µM), for inactives: at the highest dose activity change, negative = inhibition, hits mostly inhibitors; hit rate 5% among 410; shares compounds with nsP2pro primary; purified papain protease activity, enzymatic inhibition
Target sequence (P00784 whole entry, looked up): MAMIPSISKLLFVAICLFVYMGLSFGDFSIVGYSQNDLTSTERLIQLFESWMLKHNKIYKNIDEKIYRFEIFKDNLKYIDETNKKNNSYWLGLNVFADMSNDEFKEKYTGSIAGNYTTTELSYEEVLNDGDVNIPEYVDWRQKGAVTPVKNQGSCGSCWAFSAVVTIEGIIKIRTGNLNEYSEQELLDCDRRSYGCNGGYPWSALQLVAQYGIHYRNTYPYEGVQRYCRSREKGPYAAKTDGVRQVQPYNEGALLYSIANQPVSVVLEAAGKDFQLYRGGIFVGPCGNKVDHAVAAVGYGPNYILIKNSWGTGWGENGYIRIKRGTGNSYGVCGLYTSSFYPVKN
nsP2pro confirm – CHIKV nsP2 protease inhibition, confirmatory qHTS. AID 1964105. CHIKV nsP2 protease enzymatic activity, qHTS. Potency, µM (doses to about 25.5 µM), for inactives: at the highest dose activity change, negative = inhibition, usual class: inhibitors. hit rate 43% among 410. shares compounds with nsP2pro primary; note: nearly all actives have a fitted effect of over 75% in size
HCV NS3 4A cs – inhibits HCV NS3/4A protease in an nsP2pro selectivity counterscreen; HCV NS3/4A protease biochemical counterscreen; Potency, µM (highest dose often 50.9 µM), most hits filed as inhibitors; shares compounds with nsP2pro primary; hit rate 20% among 410; note: nearly all actives have a fitted effect of over 55% in size
* hit, by the source's call; ! = repeats disagree; [ ] = another dose, or the depositor's remark. Only a selection was taken, and hits are over-represented in it overall. Calls come from the whole dose curve. % is set by controls: 0 for no effect and ±100 for the full control effect; potency is the fitted concentration of half-maximal effect.

Screening O=C1c2ccccc2NC(c2ccc(-c3ccc(-c4ccccc4)cc3)o2)N1O (stereo not drawn) returned nsP2pro primary inactive.
`COc1ccc(CNS(=O)(=O)c2cc3c(cc2C)N(C)CCO3)cc1` gave nsP2pro primary -20%.
Cc1ccc(NS(=O)(=O)c2ccc3c(c2)CC(=O)N3)cc1C was read as nsP2pro primary -3%.
For CC(=O)N(CC(O)CN(C(C)=O)c1c(I)c(C(=O)NCC(O)CO)c(I)c(C(=O)NCC(O)CO)c1I)c1c(I)c(C(=O)NCC(O)CO)c(I)c(C(=O)NCC(O)CO)c1I (stereo not drawn) the results were nsP2pro primary 9%.
`N[C@H](CO)C(=O)O` gave nsP2pro primary -26%.
For CCc1ccc(NS(=O)(=O)c2ccc3[nH]c4c(c3c2)CCCCCC4)cc1 the results were nsP2pro primary -19%.
CCOC(=O)c1c(-c2ccc(C)cc2)csc1NC(=O)c1cc(-c2ccc(OC)cc2)on1 was read as nsP2pro primary -20%.
COc1cc(-c2nnc(SCC(=O)N3CCCc4ccccc43)o2)cc(OC)c1OC was read as nsP2pro primary -7%.
For COc1ccc(NC(=O)C(OC(=O)CNC(=O)c2ccccc2)c2ccccc2)c(C)c1 (stereo not drawn) the results were nsP2pro primary -4%.
Screening OCC1OC(Oc2cc(O)c3c(c2)OC(c2ccc(O)cc2)C(O)C3)C(O)C1O (stereo not drawn) returned nsP2pro primary -4%[10 µM].
`Cc1ccc2c(c1)C(=O)[C@]1(O)CCN(c3ccccc3)C1=N2` gave nsP2pro primary 1%.
Cc1cc(=O)[nH]c2nnc(SCc3ccc(Cl)cc3Cl)n12 was read as nsP2pro primary -15%.
Screening O=C(COc1ccccc1)N1C[C@@H]2C[C@H](C1)c1c(NS(=O)(=O)c3ccccc3)ccc(=O)n1C2 returned nsP2pro primary inconclusive, nsP2 cell sec 4%, NSP2 full ctr 16µM*, Furin counterscr -4%, nsP2 NS23 pep inconclusive, Papain cs -3%, nsP2pro confirm inconclusive and HCV NS3 4A cs inconclusive.
COc1ccc(NCc2cc3cc4c(cc3n(CC(=O)Nc3ccc(C)cc3C)c2=O)OCO4)cc1 was read as nsP2pro primary inconclusive and nsP2 cell sec 4%.
`CC(C)(O)CCc1ccc(OCc2cc(-c3cccc(OC(F)F)c3)c3ncccc3c2)cc1` gave nsP2pro primary 34%.
`CC(C)C(=O)OC[C@H]1O[C@H](O[C@H]2O[C@H](CO)[C@@H](O)[C@H](O)[C@H]2O)[C@H](O)[C@@H](O)[C@@H]1O` gave nsP2pro primary -7%[10 µM].
Screening COc1ccc(CCNC(=O)c2ccc(CS(=O)(=O)Cc3cccc(C)c3)o2)cc1OC returned nsP2pro primary -16%.
COC1=Cc2c(nc3n(c2=O)C(C)C(=O)NC3(O)C(C)C)OC=C1 (stereo not drawn) was read as nsP2pro primary inconclusive, nsP2 cell sec -4%[33.5 µM], NSP2 full ctr 0%[33.5 µM], Furin counterscr -13%[33.5 µM], nsP2 NS23 pep -23%[33.5 µM], Papain cs -13%[33.5 µM], nsP2pro confirm inconclusive and HCV NS3 4A cs inactive.
CC(C)Oc1ccccc1C(=O)Nc1nc(-c2ccccc2)cs1 was read as nsP2pro primary inactive.
For CCc1nc2ccc(C(=O)N3CCN(c4cccc(OC)c4)CC3)cc2nc1CC the results were nsP2pro primary -13%.
`O=C(O)c1cc(-c2ccc(/C=C3\SC(=S)N(Cc4ccccc4)C3=O)o2)ccc1Cl` gave nsP2pro primary inconclusive, nsP2 cell sec 17%, NSP2 full ctr -13%, Furin counterscr -12%, nsP2 NS23 pep 233%, Papain cs inconclusive, nsP2pro confirm 14% and HCV NS3 4A cs inactive.
COc1ccc(Cl)cc1CNCCSc1nnnn1-c1ccccc1 was read as nsP2pro primary -30%.
Screening CN1CCC[C@@H]1Cc1c[nH]c2ccc(CCS(=O)(=O)c3ccccc3)cc12 returned nsP2pro primary -10%.
CCOCCCNC(=O)C(c1ccc(OC)cc1)N(Cc1cccs1)C(=O)CNC(C)=O (stereo not drawn) was read as nsP2pro primary -10%.
`O=C(O)Cc1cc(I)c(Oc2ccc(O)c(I)c2)c(I)c1` gave nsP2pro primary 22%.
`O=C(O[C@@H]1Cc2c(O)cc(O)cc2O[C@@H]1c1cc(O)c(O)c(O)c1)c1cc(O)c(O)c(O)c1` gave nsP2pro primary 4.4µM*!, nsP2 cell sec -27%, NSP2 full ctr inconclusive, Furin counterscr inconclusive, nsP2 NS23 pep 5.8µM*, Papain cs inconclusive, nsP2pro confirm 4.5µM* and HCV NS3 4A cs inconclusive.
`Cc1cc(C(=O)N2CCc3ncnc(N4CCOCC4)c3CC2)n(C)n1` gave nsP2pro primary -3%.
For Oc1cc(CNC(=S)/C=C/c2cc(O)c(O)c(Br)c2)cc(O)c1O the results were nsP2pro primary 5.6µM*, nsP2 cell sec 0.22µM*, NSP2 full ctr 15µM*, Furin counterscr inconclusive, nsP2 NS23 pep 6.5µM*, Papain cs inconclusive, nsP2pro confirm 5µM* and HCV NS3 4A cs 3.7µM*.
For COc1ccc(Br)c(C(=O)Nc2cc3c(cc2N2CCCC2)n(C)c(=O)c(=O)n3C)c1 the results were nsP2pro primary -33%.
`CC(C)NC(=O)OC[C@H]1C[C@@H]2CCN1C[C@@H]2c1cc(C2CCCC2)nc(-c2ccncc2)n1` gave nsP2pro primary 5µM*, nsP2 cell sec -56%, NSP2 full ctr 6.5µM*, Furin counterscr inconclusive, nsP2 NS23 pep 18µM*, Papain cs -4%, nsP2pro confirm 8µM* and HCV NS3 4A cs 10µM*.
For Cc1cccc(-c2csc3ncnc(Sc4nnnn4C)c23)c1 the results were nsP2pro primary inactive.
For N#CC1=C2SCN(C3CCCCC3)CN2C(=O)CC1c1ccc(F)cc1 (stereo not drawn) the results were nsP2pro primary inconclusive, nsP2 cell sec inconclusive, NSP2 full ctr -2%, Furin counterscr -7%, nsP2 NS23 pep 1.8µM*, Papain cs -13%, nsP2pro confirm 13µM* and HCV NS3 4A cs inactive.
